# According to PubChem BioAssay:
# Calls of active or inactive are those of the source.
# How the values were obtained:
# [1] = test system: PRMT1 (protein arginine N-methyltransferase 1); experiment: PRMT1 binders on small-molecule microarrays, primary screen, biochemical, small-molecule microarray, 635 nm fluorescence (AID 1088); conditions: small-molecule microarray binding, higher = more signal;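 further: binding of Prmt1 protein to compounds spotted on small-molecule microarray slides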
# [2] = yeast growth modulation, basal conditions, primary screen, YJM789 clinical isolate, OD600, 24 h (AID 1089);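 further: growth of clinical yeast isolate S. cerevisiae YJM 789 seeded 1000 cells per well; test concentration not given here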; conditions: S. cerevisiae YJM789 growth, higher = more signal, called active from +8 up or from −8 down
# [3] = fission yeast growth modulation, primary screen, strain 972, OD600, 24 h, no modulator (AID 1090);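 further: basal condition with compound alone and no growth modifier present; test concentration not given here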; conditions: S. pombe 972 growth, higher = more signal, called active from +8 up or from −8 down
# [4] = S. cerevisiae growth modulation with rapamycin, primary screen, strain BY4716, OD600, 96 h (AID 1091); conditions: higher = more signal, called active from +8 up or from −8 down; further: test concentration not given here
# [5] = target: Torsin-1A-interacting protein 2 (Homo sapiens) (UniProt Q8NFQ8); experiment: LULL1 binders on small-molecule microarray, primary screen, cell lysate, human LULL1 lysate, 635/667 nm fluorescence (AID 1092); conditions: hLULL1 lysate binding, 635 nm fluorescence, higher = more signal;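 further: probe is lysate of COS7 cells overexpressing human LULL1; score merges per-feature 667 nm fluorescence with signal-to-noise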
# [6] = E. coli growth modulation, two-sided OD650, primary screen, E. coli filamentation project, strain DRC41, 24 h (AID 1093); conditions: OD650, 24 h, higher = more signal, called active from +8 up or from −8 down;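 further: MC1000 strain lacking acrAB efflux and sulA so SOS filamentation is blocked; test concentration not given here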
# [7] = small-molecule microarray binders of probe aLefty2, primary screen, biochemical, biotinylated probe, 635/667 nm fluorescence (AID 1094); conditions: higher = more signal;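 further: score merges spot fluorescence near 667 nm with spot signal-to-noise ratio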
# [8] = test system: Noggin (protein binding on small-molecule microarray); experiment: Noggin binders on small-molecule microarray, primary screen, biochemical, 635/667 nm fluorescence (AID 1095); conditions: 635 nm fluorescence, higher = more signal;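 further: score merges 667 nm feature fluorescence with signal to noise over triplicate slides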
# [9] = target: Neurogenic locus notch homolog protein 3 (Homo sapiens) (UniProt Q9UM47); experiment: NOTCH3 binders on small-molecule microarray, primary screen, biochemical, 635/667 nm fluorescence (AID 1096); conditions: NOTCH3 binding, 635 nm fluorescence, higher = more signal
# [10] = small-molecule microarray binders of probe aEGFR, primary screen, biochemical, biotinylated probe, 635/667 nm fluorescence (AID 1097); conditions: higher = more signal;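 further: probe is a biotinylated anti-EGFR antibody binding compounds printed on slides; score combines fluorescence near 667 nm and signal to noise of each spot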
# [11] = test system: Plasmodium falciparum Sir2 (PF13_0152, Sir2A); experiment: pfSir2 binders on small-molecule microarrays, primary screen, biochemical, small-molecule microarray, 635 nm fluorescence (AID 1098); conditions: small-molecule microarray binding, fluorescence 635 nm; higher = more signal;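 further: score merges spot fluorescence intensity with its signal-to-noise ratio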
# [12] = small-molecule microarray binders of probe aDKK1, primary screen, biochemical, biotinylated probe, 635/667 nm fluorescence (AID 1099); conditions: higher = more signal;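 further: score merges 667nm spot fluorescence with signal to noise across triplicate slides; reference of the scale not given here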
# [13] = small-molecule microarray binders of probe aCHRDL2, primary screen, biochemical, biotinylated probe, 635/667 nm fluorescence (AID 1100); conditions: higher = more signal
# [14] = splicing luciferase reporter signal modulators, primary screen, spliceosome inhibition project, cell-based, HEK293, splice +/- reporter (AID 1101); conditions: luminescence, 24 h, higher = more signal, called active from +8 up or from −8 down;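 further: HEK293 cells carrying a splicing-competent luciferase reporter gene; test concentration not given here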
# [15] = target: Fibroblast growth factor 10 (Homo sapiens) (UniProt O15520); experiment: FGF10 binders on small-molecule microarrays, primary screen, biochemical, small-molecule microarray, 635 nm fluorescence (AID 1102); conditions: FGF10 binding, fluorescence 635 nm, higher = more signal
# [16] = test system: glycogen synthase kinase-3 (GSK3A per assay name; protocol says GSK3B); experiment: GSK3 binders on small-molecule microarrays, primary screen, biochemical, small-molecule microarray, 635 nm fluorescence, GSK3A (AID 1103); conditions: small-molecule microarray binding, fluorescence 635 nm; higher = more signal; further: the record names both GSK3A and GSK3B
# [17] = target: Epidermal growth factor receptor (Homo sapiens) (UniProt P00533); experiment: EGFR binders on small-molecule microarrays, primary screen, biochemical, small-molecule microarray, 635 nm fluorescence (AID 1104); conditions: EGFR binding, higher = more signal;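 further: score merges 667 nm emission intensity with spot signal to noise over triplicate slides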
# [18] = target: Follistatin-related protein 3 (Homo sapiens) (UniProt O95633); experiment: FSTL3 binders on small-molecule microarrays, primary screen, biochemical, small-molecule microarray, 635 nm fluorescence (AID 1105); conditions: FSTL3 binding, higher = more signal;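 further: score merges emission near 667 nm and signal to noise per printed spot across three slides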
# [19] = target: Dickkopf-related protein 1 (Homo sapiens) (UniProt O94907); experiment: DKK1 binders on small-molecule microarrays, primary screen, biochemical, small-molecule microarray, 635 nm fluorescence scan (AID 1106); conditions: DKK1 binding, higher = more signal;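 further: score merges emission near 667 nm with signal to noise over three replicate slides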
# [20] = test system: Inhibin beta A chain (activin A); experiment: INHBA (activin A) binders on microarrays, primary screen, biochemical, small-molecule microarray, 635 nm fluorescence scan (AID 1107); conditions: small-molecule microarray binding, higher = more signal;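 further: mouse activin A protein probed at 4.33 µg/mL on printed slides; score merges bound-protein fluorescence near 667 nm with spot signal-to-noise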
# Chain of Epidermal growth factor receptor (Homo sapiens) (P00533 whole entry, looked up): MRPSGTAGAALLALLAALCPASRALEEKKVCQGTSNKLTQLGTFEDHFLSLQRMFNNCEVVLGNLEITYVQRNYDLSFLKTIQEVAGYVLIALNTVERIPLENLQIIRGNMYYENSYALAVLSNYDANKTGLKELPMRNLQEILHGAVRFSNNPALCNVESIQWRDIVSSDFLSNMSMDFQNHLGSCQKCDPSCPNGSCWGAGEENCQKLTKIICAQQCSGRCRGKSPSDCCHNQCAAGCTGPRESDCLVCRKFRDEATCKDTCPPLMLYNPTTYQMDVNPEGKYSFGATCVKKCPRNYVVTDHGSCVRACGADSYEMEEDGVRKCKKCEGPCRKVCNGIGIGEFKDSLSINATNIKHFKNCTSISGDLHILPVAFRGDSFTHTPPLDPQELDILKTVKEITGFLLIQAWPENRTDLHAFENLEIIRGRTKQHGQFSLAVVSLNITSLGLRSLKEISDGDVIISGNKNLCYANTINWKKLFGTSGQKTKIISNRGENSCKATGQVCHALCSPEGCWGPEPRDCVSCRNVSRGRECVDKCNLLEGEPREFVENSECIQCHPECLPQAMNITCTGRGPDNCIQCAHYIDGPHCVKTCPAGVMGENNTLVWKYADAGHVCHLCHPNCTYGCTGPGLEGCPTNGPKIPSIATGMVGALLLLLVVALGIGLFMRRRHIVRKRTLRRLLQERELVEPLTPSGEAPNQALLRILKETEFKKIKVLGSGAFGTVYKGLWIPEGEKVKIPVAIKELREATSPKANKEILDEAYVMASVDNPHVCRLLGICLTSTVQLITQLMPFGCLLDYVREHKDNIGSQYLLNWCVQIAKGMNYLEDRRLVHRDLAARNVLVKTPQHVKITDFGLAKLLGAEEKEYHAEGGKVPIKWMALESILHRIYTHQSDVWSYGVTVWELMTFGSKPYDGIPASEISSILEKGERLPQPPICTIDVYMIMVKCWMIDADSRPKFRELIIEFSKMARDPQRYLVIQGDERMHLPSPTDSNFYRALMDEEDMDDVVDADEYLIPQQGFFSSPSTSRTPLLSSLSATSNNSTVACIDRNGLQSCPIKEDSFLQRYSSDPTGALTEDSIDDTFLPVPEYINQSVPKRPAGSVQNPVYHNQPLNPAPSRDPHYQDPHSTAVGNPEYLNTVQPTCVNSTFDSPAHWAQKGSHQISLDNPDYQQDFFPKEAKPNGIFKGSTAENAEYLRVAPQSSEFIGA
# Chain of Fibroblast growth factor 10 (Homo sapiens) (O15520 whole entry, looked up): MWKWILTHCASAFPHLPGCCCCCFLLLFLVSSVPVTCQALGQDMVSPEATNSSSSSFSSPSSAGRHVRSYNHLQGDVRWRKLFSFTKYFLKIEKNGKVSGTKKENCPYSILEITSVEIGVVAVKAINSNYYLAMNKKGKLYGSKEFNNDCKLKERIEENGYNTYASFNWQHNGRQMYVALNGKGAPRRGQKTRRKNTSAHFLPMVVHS
# Chain of Neurogenic locus notch homolog protein 3 (Homo sapiens) (Q9UM47 whole entry, looked up): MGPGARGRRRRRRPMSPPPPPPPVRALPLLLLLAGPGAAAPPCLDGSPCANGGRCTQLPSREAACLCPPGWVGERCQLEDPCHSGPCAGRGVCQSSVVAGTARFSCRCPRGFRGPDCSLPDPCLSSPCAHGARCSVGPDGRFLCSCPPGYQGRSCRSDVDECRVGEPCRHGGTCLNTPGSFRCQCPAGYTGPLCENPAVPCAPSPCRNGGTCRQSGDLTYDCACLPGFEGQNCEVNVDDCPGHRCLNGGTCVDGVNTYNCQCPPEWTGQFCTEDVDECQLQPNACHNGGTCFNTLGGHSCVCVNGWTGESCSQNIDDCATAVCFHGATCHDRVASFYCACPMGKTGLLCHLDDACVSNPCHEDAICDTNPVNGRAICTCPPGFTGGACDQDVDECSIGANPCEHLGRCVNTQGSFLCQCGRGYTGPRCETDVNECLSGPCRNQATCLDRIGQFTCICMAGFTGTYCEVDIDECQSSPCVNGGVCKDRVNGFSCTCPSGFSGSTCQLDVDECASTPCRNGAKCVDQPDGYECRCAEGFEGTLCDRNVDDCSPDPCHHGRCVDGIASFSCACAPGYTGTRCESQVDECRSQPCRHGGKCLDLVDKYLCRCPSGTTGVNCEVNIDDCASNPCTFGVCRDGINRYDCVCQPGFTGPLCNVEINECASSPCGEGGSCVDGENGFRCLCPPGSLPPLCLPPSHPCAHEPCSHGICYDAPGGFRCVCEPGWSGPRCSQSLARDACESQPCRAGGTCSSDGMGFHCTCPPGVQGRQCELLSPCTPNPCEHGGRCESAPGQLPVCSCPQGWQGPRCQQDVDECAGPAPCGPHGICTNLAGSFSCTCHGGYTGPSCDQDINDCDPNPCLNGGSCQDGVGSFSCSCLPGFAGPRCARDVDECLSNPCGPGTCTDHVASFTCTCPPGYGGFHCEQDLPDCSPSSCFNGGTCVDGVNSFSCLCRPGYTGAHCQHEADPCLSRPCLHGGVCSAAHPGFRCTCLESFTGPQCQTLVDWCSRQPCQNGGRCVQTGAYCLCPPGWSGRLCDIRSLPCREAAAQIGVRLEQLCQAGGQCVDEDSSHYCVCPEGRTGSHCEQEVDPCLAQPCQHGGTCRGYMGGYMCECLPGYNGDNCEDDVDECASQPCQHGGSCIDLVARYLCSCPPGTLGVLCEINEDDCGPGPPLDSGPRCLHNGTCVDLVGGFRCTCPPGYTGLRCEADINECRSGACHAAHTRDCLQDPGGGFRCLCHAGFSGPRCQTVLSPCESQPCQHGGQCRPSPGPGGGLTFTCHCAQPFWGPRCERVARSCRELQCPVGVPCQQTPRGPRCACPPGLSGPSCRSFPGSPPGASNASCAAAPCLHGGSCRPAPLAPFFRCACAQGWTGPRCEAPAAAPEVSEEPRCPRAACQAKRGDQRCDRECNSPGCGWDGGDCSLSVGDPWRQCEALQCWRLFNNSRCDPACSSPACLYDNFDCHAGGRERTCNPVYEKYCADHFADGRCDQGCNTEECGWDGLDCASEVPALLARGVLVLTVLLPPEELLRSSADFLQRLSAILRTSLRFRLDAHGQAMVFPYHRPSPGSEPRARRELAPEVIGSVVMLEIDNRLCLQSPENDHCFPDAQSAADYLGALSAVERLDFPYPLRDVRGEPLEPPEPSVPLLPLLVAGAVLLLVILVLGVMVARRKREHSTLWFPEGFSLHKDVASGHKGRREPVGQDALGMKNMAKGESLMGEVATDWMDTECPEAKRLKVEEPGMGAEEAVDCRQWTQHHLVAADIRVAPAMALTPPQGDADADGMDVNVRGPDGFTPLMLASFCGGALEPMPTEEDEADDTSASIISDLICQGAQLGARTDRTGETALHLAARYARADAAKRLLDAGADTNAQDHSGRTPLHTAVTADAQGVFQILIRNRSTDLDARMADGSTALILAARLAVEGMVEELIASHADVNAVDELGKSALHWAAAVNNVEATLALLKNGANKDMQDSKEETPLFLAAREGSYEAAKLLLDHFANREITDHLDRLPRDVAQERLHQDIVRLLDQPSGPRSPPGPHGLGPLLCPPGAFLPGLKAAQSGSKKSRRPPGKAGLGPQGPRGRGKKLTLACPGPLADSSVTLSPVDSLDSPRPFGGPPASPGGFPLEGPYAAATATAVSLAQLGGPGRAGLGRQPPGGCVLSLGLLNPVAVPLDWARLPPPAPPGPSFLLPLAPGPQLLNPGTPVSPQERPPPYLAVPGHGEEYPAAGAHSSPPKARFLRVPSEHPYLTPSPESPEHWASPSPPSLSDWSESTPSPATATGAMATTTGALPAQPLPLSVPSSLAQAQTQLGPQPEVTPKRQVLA
# Chain of Follistatin-related protein 3 (Homo sapiens) (O95633 whole entry, looked up): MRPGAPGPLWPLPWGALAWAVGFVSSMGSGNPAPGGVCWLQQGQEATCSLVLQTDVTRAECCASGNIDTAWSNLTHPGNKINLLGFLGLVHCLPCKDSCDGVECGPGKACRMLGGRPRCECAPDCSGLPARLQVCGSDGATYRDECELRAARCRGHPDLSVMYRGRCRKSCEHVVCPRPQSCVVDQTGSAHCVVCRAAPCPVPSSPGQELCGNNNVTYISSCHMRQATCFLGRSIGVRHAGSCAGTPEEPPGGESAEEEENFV
# Chain of Dickkopf-related protein 1 (Homo sapiens) (O94907 whole entry, looked up): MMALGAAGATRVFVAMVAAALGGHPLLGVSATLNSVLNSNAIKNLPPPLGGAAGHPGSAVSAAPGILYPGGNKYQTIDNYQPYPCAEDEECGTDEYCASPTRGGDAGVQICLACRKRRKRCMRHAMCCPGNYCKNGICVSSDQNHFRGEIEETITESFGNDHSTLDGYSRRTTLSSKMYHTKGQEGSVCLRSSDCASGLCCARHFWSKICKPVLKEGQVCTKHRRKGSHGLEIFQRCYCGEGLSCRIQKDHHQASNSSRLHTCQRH
# Chain of Torsin-1A-interacting protein 2 (Homo sapiens) (Q8NFQ8 whole entry, looked up): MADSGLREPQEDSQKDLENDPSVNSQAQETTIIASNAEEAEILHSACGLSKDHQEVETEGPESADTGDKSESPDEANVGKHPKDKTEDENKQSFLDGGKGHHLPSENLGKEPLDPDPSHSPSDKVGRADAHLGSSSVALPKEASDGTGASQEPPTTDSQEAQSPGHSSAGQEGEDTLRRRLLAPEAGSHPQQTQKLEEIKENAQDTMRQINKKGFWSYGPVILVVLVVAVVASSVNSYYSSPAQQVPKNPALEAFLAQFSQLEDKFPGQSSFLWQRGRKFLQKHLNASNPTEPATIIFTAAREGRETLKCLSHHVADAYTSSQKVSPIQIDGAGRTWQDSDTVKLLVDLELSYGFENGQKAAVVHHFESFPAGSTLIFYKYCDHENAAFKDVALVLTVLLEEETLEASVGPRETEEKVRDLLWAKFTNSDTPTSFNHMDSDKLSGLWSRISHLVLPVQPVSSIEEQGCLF
compound,measurement,setting,value
O=C1O[C@H](c2ccccc2)[C@H](c2ccccc2)N2[C@H]1[C@@H](C(=O)NC[C@H](O)c1ccccc1)[C@]1(C(=O)Nc3ccc(C#CC4=CCCCC4)cc31)[C@H]2c1ccc(O)cc1,composite z-score,[1],1.55
same,z-score,[2],0.896 (inactive)
same,z-score,[3],0.543 (inactive)
same,z-score,[4],1.62 (inactive)
same,composite z-score,[5],2.59
same,z-score,[6],2 (inactive)
same,composite z-score,[7],-0.0766
same,composite z-score,[8],1.61
same,composite z-score,[9],1.08
same,composite z-score,[10],0.272
same,composite z-score,[11],1.29
same,composite z-score,[12],0.137
same,composite z-score,[13],0.176
same,z-score,[14],-2.1 (inactive)
same,composite z-score,[15],1.3
same,composite z-score,[16],1.29
same,composite z-score,[17],0.57
same,composite z-score,[18],1.33
same,composite z-score,[19],0.542
same,composite z-score,[20],-0.201
CC1CC/C=C\[C@H]2OC34C=CCN(Cn5nnc6ccccc65)C(=O)[C@H]3N(CCCO)C(=O)[C@@H]4C2C(=O)O1 (stereo not given in full),composite z-score,[1],-0.749
same,z-score,[2],0.175 (inactive)
same,z-score,[3],-0.463 (inactive)
same,z-score,[4],0.203 (inactive)
same,composite z-score,[5],0.389
same,z-score,[6],1.82 (inactive)
same,composite z-score,[7],-0.0499
same,composite z-score,[8],-0.511
same,composite z-score,[9],0.0174
same,composite z-score,[10],-0.192
same,composite z-score,[11],1.14
same,composite z-score,[12],-0.12
same,composite z-score,[13],0.763
same,z-score,[14],-0.538 (inactive)
same,composite z-score,[15],-1.04
same,composite z-score,[16],-1.31
same,composite z-score,[17],-0.991
same,composite z-score,[18],-0.97
same,composite z-score,[19],-1.6
same,composite z-score,[20],0.767
C=C[C@H](C)[C@H](O)c1ccc(OCCO)cc1,composite z-score,[1],-0.647
same,z-score,[2],0.132 (inactive)
same,z-score,[3],-0.404 (inactive)
same,z-score,[4],-0.539 (inactive)
same,composite z-score,[5],-1.2
same,z-score,[6],0.943 (inactive)
same,composite z-score,[7],0.19
same,composite z-score,[8],-1.19
same,composite z-score,[9],-1.11
same,composite z-score,[10],-0.397
same,composite z-score,[11],0.771
same,composite z-score,[12],-0.564
same,composite z-score,[13],0.883
same,z-score,[14],-0.961 (inactive)
same,composite z-score,[15],-0.772
same,composite z-score,[16],-1.21
same,composite z-score,[17],-1.58
same,composite z-score,[18],-0.607
same,composite z-score,[19],-1.97
same,composite z-score,[20],-2.79
C=CCN1C(=O)[C@]2(Cc3ccccc31)N=C(c1ccc(OCCCO)cc1)O[C@@H]2c1ccccc1,composite z-score,[1],1.33
same,z-score,[2],-2.2 (inactive)
same,z-score,[3],-4.05 (inactive)
same,z-score,[4],0.259 (inactive)
same,composite z-score,[5],2.76
same,z-score,[6],-2.56 (inactive)
same,composite z-score,[7],0.235
same,composite z-score,[8],0.555
same,composite z-score,[9],0.923
same,composite z-score,[10],0.0786
same,composite z-score,[11],0.733
same,composite z-score,[12],0.779
same,composite z-score,[13],0.922
same,z-score,[14],0.105 (inactive)
same,composite z-score,[15],1.43
same,composite z-score,[16],0.881
same,composite z-score,[17],-0.0128
same,composite z-score,[18],0.439
same,composite z-score,[19],0.998
same,composite z-score,[20],1.27
COCCOC(=O)N1C(=O)[C@@]2(c3ccccc31)[C@H](C(=O)N1CCCCCCC1)[C@H]1C(=O)O[C@H](c3ccccc3)[C@H](c3ccccc3)N1[C@@H]2c1ccccc1OCCO,composite z-score,[1],1.53
same,z-score,[2],0.749 (inactive)
same,z-score,[3],0.238 (inactive)
same,z-score,[4],5.75 (inactive)
same,composite z-score,[5],3.61
same,z-score,[6],-0.737 (inactive)
same,composite z-score,[7],1.67
same,composite z-score,[8],0.785
same,composite z-score,[9],1.06
same,composite z-score,[10],1.03
same,composite z-score,[11],1.72
same,composite z-score,[12],2.76
same,composite z-score,[13],1.66
same,z-score,[14],-0.0563 (inactive)
same,composite z-score,[15],1.09
same,composite z-score,[16],1.29
same,composite z-score,[17],1
same,composite z-score,[18],1.52
same,composite z-score,[19],1.5
same,composite z-score,[20],2.02
